Data as given in PubChem BioAssay (NCI).
This is part of a sample that, as a whole, favours compounds with a hit. Of some 83,000 tested, about 20% had one in any assay.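 96-well plates, one dose, 48 hours. Percent growth reported; active if below 10.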 Unmarked numbers belong to inactive results. Activity calls are given as the source filed them.

Tests used:
Assay in all cases: NCI-60 one-dose screen, 48 h (100 = growth as untreated, 0 = no growth, -100 = all killed)
Conditions in all cases: 10 µM unless noted
SR leukemia = tested on: SR leukemia
RPMI-8226 leukemia = tested on: RPMI-8226 leukemia
OVCAR-8 ovarian = tested on: OVCAR-8 ovarian
OVCAR-5 ovarian = tested on: OVCAR-5 ovarian
OVCAR-4 ovarian = tested on: OVCAR-4 ovarian
SK-OV-3 ovarian = tested on: SK-OV-3 ovarian
IGROV1 ovarian = tested on: IGROV1 ovarian
OVCAR-3 ovarian = tested on: OVCAR-3 ovarian
HS 578T breast = tested on: HS 578T breast
NCI/ADR-RES ovarian = tested on: NCI/ADR-RES ovarian

Cn1cc(-c2cc(N)n3nc(-c4cn(C)c5ccccc45)cc3n2)c2ccccc21
growth (SR leukemia): -9.33% (active)
growth (RPMI-8226 leukemia): 18.7%
growth (OVCAR-8 ovarian): 85.4%
growth (OVCAR-5 ovarian): 114%
growth (OVCAR-4 ovarian): 95%
growth (SK-OV-3 ovarian): 137%
growth (IGROV1 ovarian): 104%
growth (OVCAR-3 ovarian): 101%
growth (HS 578T breast): 124%
growth (NCI/ADR-RES ovarian): 91.3%

COc1cc(-c2nc(-c3ccccc3)[nH]c2-c2ccnc(NCCCNS(=O)(=O)c3cccc(F)c3)n2)ccc1Cl
growth (SR leukemia): 32.2%
growth (RPMI-8226 leukemia): 27.2%
growth (OVCAR-8 ovarian): 31.7%
growth (OVCAR-5 ovarian): 88.1%
growth (OVCAR-4 ovarian): 56.3%
growth (SK-OV-3 ovarian): 76.8%
growth (IGROV1 ovarian): 40.6%
growth (OVCAR-3 ovarian): 40.7%
growth (HS 578T breast): 78%
growth (NCI/ADR-RES ovarian): 31.9%

COc1ccccc1-n1cc(C#N)c(N)c1C(=O)c1ccc(Br)cc1
growth (SR leukemia): 40.3%
growth (RPMI-8226 leukemia): 92.4%
growth (OVCAR-8 ovarian): 90.7%
growth (OVCAR-5 ovarian): 94.4%
growth (OVCAR-4 ovarian): 96.8%
growth (SK-OV-3 ovarian): 88.7%
growth (IGROV1 ovarian): 67.8%
growth (OVCAR-3 ovarian): 73.3%
growth (HS 578T breast): 78.4%
growth (NCI/ADR-RES ovarian): 42.6%

O=C(Nc1nc2ccc([N+](=O)[O-])cc2s1)Nc1ccccc1Br
growth (SR leukemia): 23.2%
growth (RPMI-8226 leukemia): 6.15% (active)
growth (OVCAR-8 ovarian): 51.4%
growth (OVCAR-5 ovarian): 84.4%
growth (OVCAR-4 ovarian): 12.2%
growth (SK-OV-3 ovarian): 63.6%
growth (IGROV1 ovarian): 47.3%
growth (OVCAR-3 ovarian): 25.9%
growth (HS 578T breast): 47.1%
growth (NCI/ADR-RES ovarian): 52.1%

CCCn1cnc2c(c1=N)C(c1ccc(F)cc1)c1sc3c(C)cccc3c1O2 (stereo not given)
growth (SR leukemia): 8.4% (active)
growth (RPMI-8226 leukemia): -13.5% (active)
growth (OVCAR-8 ovarian): 40.2%
growth (OVCAR-5 ovarian): 42.4%
growth (OVCAR-4 ovarian): 35.8%
growth (SK-OV-3 ovarian): 41.1%
growth (IGROV1 ovarian): 25.2%
growth (OVCAR-3 ovarian): -12.6% (active)
growth (HS 578T breast): 13.7%
growth (NCI/ADR-RES ovarian): -11.8% (active)

COc1c(N2CC3CCCNC3C2)c(F)cc2c(=O)c(C(=O)N/N=C/c3ccc(Br)cc3)cn(C3CC3)c12 (stereo not given)
growth (SR leukemia): -28.1% (active)
growth (RPMI-8226 leukemia): 65.8%
growth (OVCAR-8 ovarian): 90.3%
growth (OVCAR-5 ovarian): 92.8%
growth (OVCAR-4 ovarian): 90.1%
growth (SK-OV-3 ovarian): 99.6%
growth (IGROV1 ovarian): 75.2%
growth (OVCAR-3 ovarian): 81.7%
growth (HS 578T breast): 88.4%
growth (NCI/ADR-RES ovarian): 90.1%

Cc1cccc2c3c(sc12)C(c1ccc(Cl)cc1)c1c(nc(CC(=O)Nc2ccccc2)[nH]c1=O)O3 (stereo not given)
growth (SR leukemia): 58.1%
growth (RPMI-8226 leukemia): 73.9%
growth (OVCAR-8 ovarian): 85.6%
growth (OVCAR-5 ovarian): 81.6%
growth (OVCAR-4 ovarian): 90.3%
growth (SK-OV-3 ovarian): 73.3%
growth (IGROV1 ovarian): 21%
growth (OVCAR-3 ovarian): 30.5%
growth (HS 578T breast): 60.1%
growth (NCI/ADR-RES ovarian): 26.7%

CS(=O)(=O)c1ccc(-c2nn(-c3ccccc3)cc2/C=N/NC(=O)c2nc(N)n[nH]2)cc1
growth (SR leukemia): 69.7%
growth (RPMI-8226 leukemia): 83.3%
growth (OVCAR-8 ovarian): 101%
growth (OVCAR-5 ovarian): 94.8%
growth (OVCAR-4 ovarian): 103%
growth (SK-OV-3 ovarian): 112%
growth (IGROV1 ovarian): 90.8%
growth (OVCAR-3 ovarian): 97.1%
growth (HS 578T breast): 111%
growth (NCI/ADR-RES ovarian): 98.9%

CCn1c(SCC(=O)Nc2cccc(C(=O)/C=C/c3cc(OC)c(OC)c(OC)c3)c2)nc2ccccc2c1=O
growth (SR leukemia): 5.81% (active)
growth (RPMI-8226 leukemia): -7.09% (active)
growth (OVCAR-8 ovarian): 34.3%
growth (OVCAR-5 ovarian): 27.7%
growth (OVCAR-4 ovarian): 39.9%
growth (SK-OV-3 ovarian): 102%
growth (IGROV1 ovarian): 13%
growth (OVCAR-3 ovarian): 14.3%
growth (HS 578T breast): 59.3%
growth (NCI/ADR-RES ovarian): 14.1%

C=CCn1c(SCC(=O)Nc2ccc(C(=O)/C=C/c3cc(OC)c(OC)c(OC)c3)cc2)nnc1-c1c[nH]c2ccccc12
growth (SR leukemia): 1.35% (active)
growth (RPMI-8226 leukemia): -35.2% (active)
growth (OVCAR-8 ovarian): 37.8%
growth (OVCAR-5 ovarian): 32.1%
growth (OVCAR-4 ovarian): 59.4%
growth (SK-OV-3 ovarian): 75.3%
growth (IGROV1 ovarian): -26% (active)
growth (OVCAR-3 ovarian): 6.15% (active)
growth (HS 578T breast): 38.8%
growth (NCI/ADR-RES ovarian): 88.9%

CCOC(=O)C1=NNC(c2ccc(Cl)cc2)C1C(=O)N1C(=S)NC(=O)C1CC(C)C (stereo not given)
growth (SR leukemia): 96.8%
growth (RPMI-8226 leukemia): 95%
growth (OVCAR-8 ovarian): 100%
growth (OVCAR-5 ovarian): 101%
growth (OVCAR-4 ovarian): 96.5%
growth (SK-OV-3 ovarian): 93.5%
growth (IGROV1 ovarian): 77.1%
growth (OVCAR-3 ovarian): 113%
growth (HS 578T breast): 98.6%
growth (NCI/ADR-RES ovarian): 99.9%

N#Cc1c(-c2cccs2)cc(-c2cnccn2)nc1SCC(=O)Nc1ccc(Br)cc1
growth (SR leukemia): 79.5%
growth (RPMI-8226 leukemia): 99.5%
growth (OVCAR-8 ovarian): 94.6%
growth (OVCAR-5 ovarian): 86.7%
growth (OVCAR-4 ovarian): 73.8%
growth (SK-OV-3 ovarian): 97.6%
growth (IGROV1 ovarian): 64.8%
growth (OVCAR-3 ovarian): 96.3%
growth (HS 578T breast): 68.6%
growth (NCI/ADR-RES ovarian): 85.8%

O=C(O)c1ccc(-n2cc(CNc3cc(F)c(F)c(F)c3)c(-c3ccc(F)cc3)n2)cc1
growth (SR leukemia): 78.1%
growth (RPMI-8226 leukemia): 76.3%
growth (OVCAR-8 ovarian): 83.9%
growth (OVCAR-5 ovarian): 108%
growth (OVCAR-4 ovarian): 95.5%
growth (SK-OV-3 ovarian): 116%
growth (IGROV1 ovarian): 91.9%
growth (OVCAR-3 ovarian): 96.3%
growth (HS 578T breast): 97.5%
growth (NCI/ADR-RES ovarian): 97.8%
